Mcl1-Noxa inh = Mcl-1/Noxa interaction inhibition. hit rate 1.5% among 220,000. inhibition, % at 21.7 µM. Q07820. TR-FRET Mcl-1/Noxa peptide binding, 2 h;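 active = compounds that cut the protein-peptide binding signal by more than 50% relative to plate controls in a single-dose test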;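 note: His-tagged Mcl-1 with rhodamine Noxa BH3 peptide and terbium anti-His antibody; 0% = Mcl-1 plus Noxa peptide wells and 100% = peptide-only wells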
Mcl-1 Bim block = human Bim-Mcl-1 interaction inhibition; Q07820; Bead-based flow cytometry, Bim peptide-Mcl-1 binding; inhibition, % at 10 µM; hit rate 0.1% among 190,000; in the data active = inhibition above about 40%;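 note: 0% = no compound tracer wells and 100% = peptide blocker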
MCL1 BIM primary = disrupts human MCL1 binding to BIM-BH3 peptide; Q07820; GST-MCL1 / FITC-Bim-BH3 fluorescence polarization; inhibition, % at 10.9 µM; hit rate 0.68% among 320,000; AID 2057;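 active = inhibition above the mean inhibition of all tested compounds plus 3 SD, set per campaign, cut at about 40% in these data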;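 note: 0% = DMSO wells and 100% = unlabeled Bim-BH3 peptide control; higher means more loss of mP so more displacement of Bim peptide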
Mcl1-Bid inh = Mcl-1/Bid interaction inhibition; hit rate 0.97% among 220,000; inhibition, % at 21.7 µM; TR-FRET Mcl-1/Bid-Dy647 peptide binding, 1536-well; AID 1021; Q07820;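 active = compounds that cut the binding signal by more than half at the single screening dose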;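 note: His-tagged Mcl-1 with europium anti-His antibody binding Bid BH3 peptide; 0% = Mcl-1 plus peptide wells and 100% = peptide-only wells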
Bcl-xL primary = blocks human Bcl-xL binding to Bim BH3 peptide. Q07817. GST-Bcl-xL / FITC-Bim BH3 peptide fluorescence polarization. inhibition, % at 10.9 µM. hit rate 0.7% among 320,000. AID 2129;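 active = inhibition above the mean of all tested compounds plus 3 SD, cutoff set per campaign, cut at about 30% in these data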;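 note: 0% = DMSO wells and 100% = unlabeled Bim-BH3 peptide competitor; inhibitors lower millipolarization by displacing the labeled peptide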
Target sequence (Q07817 whole entry, looked up): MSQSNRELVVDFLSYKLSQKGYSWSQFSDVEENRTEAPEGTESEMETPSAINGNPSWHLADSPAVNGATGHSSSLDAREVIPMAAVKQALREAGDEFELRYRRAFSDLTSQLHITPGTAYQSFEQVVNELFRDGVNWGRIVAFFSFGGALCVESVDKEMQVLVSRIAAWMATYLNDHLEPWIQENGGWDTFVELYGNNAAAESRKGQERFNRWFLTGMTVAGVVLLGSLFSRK
GLD-1 TGE inh = GLD-1-TGE RNA interaction inhibition (C. elegans); hit rate 0.44% among 320,000; purified GLD-1 + fluorescein TGE RNA, fluorescence polarization; inhibition, % at 5.96 µM; AID 2280;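 active = percent inhibition above a per-plate cutoff, the plate mean of test compounds plus 3 SD, cut at about 30% in these data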;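 note: 0% = DMSO wells with GLD-1 and probe and 100% = wells lacking GLD-1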
Active calls of the source: *; nt = no result given. Hits are enriched below; roughly 2.3% of the tested compounds scored in any of these assays.

SMILES	Mcl1-Noxa inh	Mcl-1 Bim block	MCL1 BIM primary	Mcl1-Bid inh	Bcl-xL primary	GLD-1 TGE inh
Oc1ccc(Br)cc1-c1cc(-c2ccc(Cl)cc2)n[nH]1	82*	-2	9	10	2	-14
COc1ccc(-c2ccnc3nc(-n4cccc4)nn23)cc1	51*	-3	-2	14	-8	1
O=C(NN1C(=O)/C(=C/c2ccc(O)c([N+](=O)[O-])c2)SC1=S)c1ccccc1Cl	32	2	-32	0	-20	-35
O=C(Cn1ncn2c(cc3ccccc32)c1=O)NCc1ccco1	69*	-5	8	-13	2	2
Cc1ccc(S(=O)(=O)N(C)CC(O)Cn2c3ccccc3c3ccccc32)cc1 (stereo unspecified)	7	0	8	72*	1	-5
C/C(=N\NC(=O)c1cc(-c2ccc(C)s2)[nH]n1)c1ccncc1	nt	nt	3	nt	2	-4
COc1ccccc1CCC(=O)Nc1ccc2c(c1)CN(Cc1ccc(C)o1)CC2	nt	nt	3	nt	7	5
O=C(CCCN1C(=O)c2cccc3cccc(c23)C1=O)N1CCN(c2ccccc2O)CC1	55*	-4	0	-22	7	8
CCOc1ccc(CCNC(=O)COC(=O)COc2ccc(Br)cc2)cc1OCC	nt	nt	-27	nt	-5	0
CCOC(=O)c1c(-c2ccco2)csc1NC(=O)CSc1nnc(N)s1	30	0	9	80*	4	0
COc1cc(NC(=O)COC(=O)CO/N=C(\C)c2ccc3c(c2)OCO3)cc(OC)c1	nt	nt	-16	nt	-11	0
COc1cc(/C=C2/SC(N)=NC2=O)ccc1Oc1ccc([N+](=O)[O-])cc1[N+](=O)[O-]	60*	-4	5	67*	5	-2
CCCCn1nc(C(=O)N(CC)CC(=O)Nc2c(F)cccc2F)c2ccccc2c1=O	nt	nt	-1	nt	2	8
Cc1ccsc1C1NC(=O)c2c(sc3c2CCN(C)C3)N1 (stereo unspecified)	11	-1	31	-32	37*	-32
O=C(CSc1nc2ccc(Cl)cc2[nH]1)N1CCN(C(=O)c2ccco2)CC1	57*	21	2	-9	2	-3
O=C(OCC#CCSc1nc2ccccc2s1)c1ccco1	66*	0	8	-22	1	11
Cc1ccccc1NC(=O)/C(C#N)=C\c1cccnc1	10	-2	-23	-35	-16	2
O=C(NCc1ccco1)Nc1ccc(OC(F)(F)F)cc1	1	nt	31	-8	30*	1
CCN1CCN(C(=O)CN2C(=O)COc3ccc(C)cc32)CC1	nt	nt	0	nt	2	3
Cc1ccnc(NC(=O)C2CC(=O)N(Cc3ccccc3)C2)c1 (stereo unspecified)	nt	nt	-2	nt	-1	12
CCCCn1c(SCC(=O)c2ccc(O)c(O)c2)nc2ccsc2c1=O	55*	-5	0	-11	-5	5
CC(Oc1ccc2ccc(=O)oc2c1)C(=O)N1CCOCC1 (stereo unspecified)	nt	nt	-20	nt	-4	0
Cc1ccc(-c2n[nH]c(=S)n2C)cc1Cl	53*	-1	-18	-39	-11	3
COc1ccc(Nc2ncc3c(n2)CC(c2ccc(C)cc2)CC3=O)cc1 (stereo unspecified)	0	6	7	-4	6	3
O=C(CCc1ccccc1)Nc1ccc(N2CCOCC2)cc1	53*	-4	6	-13	8	-1
COc1cc(/C=C(\C#N)c2nc3ccccc3[nH]2)cc(OC)c1O	72*	5	-95	-23	-56	-154
COc1ccc(/C=N/Nc2ncc(-c3ccccc3)cn2)c(OC)c1	52*	-2	-5	40	1	4
O=C(COC(=O)c1ccc2c(c1)C(=O)N(Cc1ccncc1)C2=O)Nc1ccccc1[N+](=O)[O-]	83*	-8	13	20	5	-3
Cc1sc2ncnc(N3CCC(C(=O)Nc4nnc(SCc5ccccc5F)s4)CC3)c2c1C	nt	nt	-6	nt	-2	8
CSc1ccc(C2NC(=O)c3c(sc4c3CCN(C)C4)N2)cc1 (stereo unspecified)	27	-2	39	-27	-11	-79
